Bioassay records (PubChem BioAssay)
An excerpt weighted towards active compounds, which were near 4.1% of everything screened.
DAX1 inh-1: blocks DAX1 repression of SF-1 activated StAR promoter | HEK293T StAR-luciferase reporter, SF-1/DAX-1 repression relief | inhibition, % at 6.8 µM | hit rate 1.1% among 370,000 | AID 652010;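 active means inhibition above the mean over all tested compounds plus 3 SD, cut at about 3.6% in these data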;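 further: higher inhibition means more luminescence from relief of DAX-1 repression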
hgDAF-12 ag: agonists of H. glycines DAF-12 nuclear receptor | HEK293 GAL4-hgDAF12 UAS-luciferase reporter, agonist luminescence; normalized to butyrate control | AID 687014 | activation, % at 6.8 µM | hit rate 1.8% among 370,000;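 active means activation above a cutoff set at the mean of all screened compounds plus 3 SD, cut at about 10% in these data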
DAX1 inh-2: inhibits human nuclear receptor DAX1; P51843; HEK293 Gal4-DAX1 luciferase reporter, luminescence; inhibition, % at 6.75 µM; hit rate 0.99% among 340,000; AID 504766;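 active means inhibition above the mean over all tested compounds plus 3 SD, cut at about 4.2% in these data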;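 further: inhibition shows as a rise in luminescence from relieved DAX1 repression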
Target sequence (P51843 207-470 limits assumed): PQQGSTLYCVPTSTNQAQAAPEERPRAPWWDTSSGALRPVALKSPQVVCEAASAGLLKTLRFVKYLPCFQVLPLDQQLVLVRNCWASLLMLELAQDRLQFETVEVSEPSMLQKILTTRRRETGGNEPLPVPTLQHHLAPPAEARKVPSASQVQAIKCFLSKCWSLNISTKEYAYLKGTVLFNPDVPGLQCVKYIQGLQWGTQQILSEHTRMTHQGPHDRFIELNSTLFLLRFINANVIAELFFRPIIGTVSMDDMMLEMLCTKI
ssDAF-12 act: activates DAF-12 receptor from parasite S. stercoralis; HEK293 ssDAF-12/GRIP1 lit1-tk-luc reporter, luminescence; % of 3 µM dafachronic acid response; activation, % at 6.8 µM; hit rate 1% among 370,000;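 active means activation above the mean over all tested compounds plus 3 SD, cut at about 0.9% in these data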
hcDAF-12 act: activators of H. contortus DAF-12 nuclear receptor; HEK293 hcDAF-12 lit1-tk-luc reporter, luminescence; 0% DMSO, 100% Δ7-dafachronic acid; activation, % at 6.8 µM; hit rate 1.4% among 370,000;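 active means activation above the mean of all tested compounds plus 3 SD, cut at about 5.5% in these data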
DAX1 conf: confirmation of human DAX1 (NR0B1) inhibitors; inhibition, % at 6.8 µM; shares compounds with DAX1 inh-1; AID 652134; HEK293T StAR-promoter luciferase reporter, SF-1/DAX-1 repression; hit rate 87% among 2,400;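 active means inhibition above the average of every tested compound plus 3 SD, cut at about 3.8% in these data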;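 further: active compounds raise luminescence by relieving repression of the StAR reporter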
Target sequence (P51843 whole entry, looked up): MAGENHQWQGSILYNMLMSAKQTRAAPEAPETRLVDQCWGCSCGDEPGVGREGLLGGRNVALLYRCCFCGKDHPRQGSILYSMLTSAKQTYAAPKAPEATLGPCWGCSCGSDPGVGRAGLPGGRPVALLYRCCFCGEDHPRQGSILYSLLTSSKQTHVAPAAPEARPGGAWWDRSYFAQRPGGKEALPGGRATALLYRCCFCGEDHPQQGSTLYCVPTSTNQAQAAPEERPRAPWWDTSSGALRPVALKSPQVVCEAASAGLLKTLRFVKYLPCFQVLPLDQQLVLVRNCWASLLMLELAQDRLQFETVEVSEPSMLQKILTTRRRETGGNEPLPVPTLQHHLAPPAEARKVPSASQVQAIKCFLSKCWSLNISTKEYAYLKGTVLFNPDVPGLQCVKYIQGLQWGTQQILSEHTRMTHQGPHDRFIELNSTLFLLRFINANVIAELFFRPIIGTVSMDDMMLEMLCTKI
SF1 AF2mut Luc: counter-screen for DAX1 inhibitors: nonselective inhibitors with SF-1 AF2 mutant. shares compounds with DAX1 inh-1. HEK293 StAR-luciferase, luminescence. inhibition, % at 6.8 µM. hit rate 78% among 2,400. AID 652136;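 active means inhibition above the mean of all tested compounds plus 3 SD, cut at about 3% in these data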
LXRb hcDAF ctr: counter-screen for hcDAF-12 agonists: agonists of human LXR-beta; AID 743027; 3,400 tested, under 10 active; shares compounds with hcDAF-12 act; HEK293 Gal4-LXR tk-luc reporter, luminescence, 24 h; normalized: DMSO 0%, positive control 100%; activation, % at 6.8 µM;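 active means mean percent activation of the reporter above a cutoff set as the average over tested compounds plus their standard deviation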
hcDAF12 ag: hcDAF-12 agonism, confirmation assay; hit rate 61% among 3,400; AID 743032; shares compounds with hcDAF-12 act; HEK293 hcDAF-12 lit1-tk-luc reporter, luminescence; % of Δ7-dafachronic acid response; activation, % at 6.8 µM;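 active means mean activation across triplicate tests above the threshold derived from the earlier primary screen, cut at about 5.5% in these data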
hgDAF12 conf: confirmation of H. glycines DAF-12 agonists; shares compounds with hgDAF-12 ag; HEK293 GAL4-hgDAF12 luciferase reporter, agonist mode; percent of butyrate response; activation, % at 6.8 µM; hit rate 80% among 3,300;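 active means mean activation over triplicate wells above the hit cutoff derived from the earlier primary screen, cut at about 11% in these data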
LXR ag 2: activates human LXR-beta, counter-screen for DAF-12 agonists. shares compounds with hgDAF-12 ag. activation, % at 6.8 µM. HEK293 Gal4-LXR luciferase reporter, 24 h. 3,300 tested, under 10 active;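 active means mean activation of the triplicate above a set limit carried over from the primary screen, none filed active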
Each line names hits and unclear results; the compound was inactive in the other large screens (follow-up assays come after a bar, where shown).

CCOC(=O)CNC(=O)CSc1nnc(-c2cccs2)o1	none (no result: DAX1 inh-2)
Clc1cccc(Cl)c1/C=C/c1nc2ccccc2[nH]1	none (no result: DAX1 inh-1, hgDAF-12 ag, ssDAF-12 act, hcDAF-12 act)
Cc1cc(C)nc(SCc2cn3ccccc3n2)n1	none
COc1ccc(C(O)c2nc(-c3cnc4ccccc4c3)cs2)cc1 (stereo not given)	none (no result: DAX1 inh-2)
COC(=O)[C@]12C[C@H](CC(=O)NCc3cccc4ccccc34)C(=O)N(CCC3=CCCCC3)C1=C[C@H](C(C)(C)C)O[C@@H]2C	none (no result: DAX1 inh-2)
CCCCCCN1C[C@H](O)[C@@H](n2cc(C3CC3)nn2)C[C@@H]1c1ccc(C)cc1	none
O=C(Nc1ccc2c(c1)Cc1ccccc1-2)c1ccco1	DAX1 inh-1 5.6, hgDAF-12 ag 17, hcDAF-12 act 6.3 | DAX1 conf 17 | SF1 AF2mut Luc 10 | hgDAF12 conf 21 | LXR ag 2 inactive
CCN=C1NN=C(c2c[nH]c3ccccc23)CS1	DAX1 inh-1 4.9, hgDAF-12 ag 15, ssDAF-12 act 3.7, hcDAF-12 act 11 | DAX1 conf 12 | SF1 AF2mut Luc 5.8 | LXRb hcDAF ctr inactive | hcDAF12 ag 12 | hgDAF12 conf 20 | LXR ag 2 inactive
Cc1cc(C)nc(Nc2n[nH]c(-c3ccc(C(C)(C)C)cc3)n2)n1	none
CCc1ccc2c(c1)NC(=O)C2(C)Cc1ccc(C(F)(F)F)nc1 (stereo not given)	none (no result: DAX1 inh-2)
Cc1cc(C(=O)CN2C(=O)NC3(CCCCC3C)C2=O)c(C)n1Cc1cccs1 (stereo not given)	DAX1 inh-1 5.0, hgDAF-12 ag 15 | DAX1 conf 9.6 | SF1 AF2mut Luc 5.5 | hgDAF12 conf 10 | LXR ag 2 inactive
Cc1ccc(O)c(-c2cc(C(=O)Nc3cccnc3)[nH]n2)c1	DAX1 inh-1 4.8, hgDAF-12 ag 19, DAX1 inh-2 7.0 | DAX1 conf 13 | SF1 AF2mut Luc 6.2 | hgDAF12 conf 13 | LXR ag 2 inactive
CC(/C=N/Nc1nc2ccccc2[nH]1)=C\c1ccccc1	DAX1 inh-1 6.9, hgDAF-12 ag 21, ssDAF-12 act 1.5, hcDAF-12 act 8.8 | DAX1 conf 18 | SF1 AF2mut Luc 7.0 | LXRb hcDAF ctr inactive | hcDAF12 ag 6.6 | hgDAF12 conf 23 | LXR ag 2 inactive
O=C(COC(=O)CN1C(=O)C2CCCCC2C1=O)Nc1cc(S(=O)(=O)N2CCOCC2)ccc1Cl (stereo not given)	none
Cc1ccc(NCc2nc3ccccc3n2C)cc1	DAX1 inh-1 6.3, hgDAF-12 ag 14, ssDAF-12 act 3.5, hcDAF-12 act 15 | DAX1 conf 15 | SF1 AF2mut Luc 8.2 | LXRb hcDAF ctr inactive | hcDAF12 ag 17 | hgDAF12 conf 18 | LXR ag 2 inactive
O=C(CSc1ccccn1)N1CCc2ccccc21	DAX1 inh-1 6.9, hgDAF-12 ag 15.8 | DAX1 conf 12.3 | SF1 AF2mut Luc 5.7 | hgDAF12 conf 13.6 | LXR ag 2 inactive
CC(=O)ON=C1C=CC(=C(C#N)c2ccccc2)C=C1	none (no result: DAX1 inh-2)
O=C(O)c1ccc(Nc2nc(-c3ccccc3)cs2)cc1	DAX1 inh-1 5.0, hgDAF-12 ag 15 | DAX1 conf 13 | SF1 AF2mut Luc 7.7 | hgDAF12 conf 16 | LXR ag 2 inactive
CCC(=O)Nc1cc(-c2cc3ccccc3oc2=O)ccc1OC	DAX1 inh-1 5.0, hgDAF-12 ag 14 | DAX1 conf 9.3 | SF1 AF2mut Luc 6.0 | hgDAF12 conf 15 | LXR ag 2 inactive
O=C(OCC(=O)N1CCN(c2ccccc2)CC1)c1ccccc1[N+](=O)[O-]	DAX1 inh-1 6.2, hgDAF-12 ag 15 | DAX1 conf 9.4 | SF1 AF2mut Luc 3.6 | hgDAF12 conf inactive | LXR ag 2 inactive
Brc1ccc(OCc2cn3ccccc3n2)cc1	DAX1 inh-1 6.5, hgDAF-12 ag 20 | DAX1 conf 9.2 | SF1 AF2mut Luc 4.6 | hgDAF12 conf 16 | LXR ag 2 inactive
CNc1cc(-c2cccc(N(C)C)c2)ncn1	DAX1 inh-1 7.2, hgDAF-12 ag 18, ssDAF-12 act 1.3 (no result: DAX1 inh-2) | DAX1 conf 16 | SF1 AF2mut Luc 5.9 | hgDAF12 conf 15 | LXR ag 2 inactive
CC(C)CC(=O)Nc1ccc(-c2nc3ccccc3c(=O)[nH]2)cc1	DAX1 inh-1 5.0, hgDAF-12 ag 15.7 | DAX1 conf 16.5 | SF1 AF2mut Luc 7.6 | hgDAF12 conf 20.6 | LXR ag 2 inactive
CC1CCCC(NC(=O)COC(=O)/C=C/c2ccc(S(=O)(=O)N3CCOCC3)cc2)C1C (stereo not given)	none
O=C(Nc1ccc2c(c1)OCCO2)C1C(c2ccccc2)=Nc2ccccc2N1C(=O)c1cccnc1 (stereo not given)	DAX1 inh-1 13.0, hgDAF-12 ag 20.1, hcDAF-12 act 10.7 (no result: DAX1 inh-2) | DAX1 conf 20.0 | SF1 AF2mut Luc 7.9 | LXRb hcDAF ctr inactive | hcDAF12 ag 7.1 | hgDAF12 conf 12.2 | LXR ag 2 inactive
COC(=O)c1ccc(Cn2ccc3ccc(-c4ccc5ccn(C(=O)c6ccccc6C)c5c4)cc32)cc1	none (no result: DAX1 inh-2)
Cc1ccc(NC(=S)c2ccc(N(C)C)cc2)cc1	DAX1 inh-1 5.6, hgDAF-12 ag 14 | DAX1 conf 13 | SF1 AF2mut Luc 7.8 | hgDAF12 conf 17 | LXR ag 2 inactive
Cc1ccccc1NS(=O)(=O)c1ccc(C2CNC(=O)C2)cc1 (stereo not given)	none
O=C(Nc1ccc(Cl)cc1Cl)OC1CCC12CCC(c1ccccc1)CC2 (stereo not given)	none (no result: DAX1 inh-1, DAX1 inh-2)
Cc1ccc(-n2ncc(C(=O)NC3CC3)c2C2CCN(C(=O)OC(C)(C)C)CC2)cc1	none
